About 83,000 compounds went through this panel and 20% of them were active in at least one assay; those are over-represented in the sample as a whole.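 Note: values are percent growth. 100 is the growth of untreated cells, values between 100 and 0 indicate rising inhibition; between -100 and 0 indicates cell death.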 Values without a mark were called inactive. Calls of active or inactive are those of the source. The calls were made as follows: active = growth percent below 10; inactive = the rest.
Experiments:
Assay in all cases: NCI-60 one-dose screen, 48 h (100 = growth as untreated, 0 = no growth, -100 = all killed)
Details in all cases: 10 µM
[1] = system: K-562 leukemia
[2] = system: MALME-3M melanoma
[3] = system: MDA-MB-231 breast
[4] = system: RXF 393 renal
[5] = system: SF-268 CNS
[6] = system: SF-295 CNS
[7] = system: SF-539 CNS
[8] = system: UACC-257 melanoma
[9] = system: M14 melanoma
[10] = system: HCT-15 colon
[11] = system: HT29 colon
[12] = system: SNB-75 CNS
[13] = system: SNB-19 CNS
[14] = system: U251 CNS
[15] = system: PC-3 prostate
[16] = system: SK-MEL-5 melanoma
[17] = system: UACC-62 melanoma
[18] = system: LOX IMVI melanoma
[19] = system: SK-MEL-28 melanoma
[20] = system: SK-MEL-2 melanoma

Compound | growth [1] | growth [2] | growth [3] | growth [4] | growth [5] | growth [6] | growth [7] | growth [8] | growth [9] | growth [10] | growth [11] | growth [12] | growth [13] | growth [14] | growth [15] | growth [16] | growth [17] | growth [18] | growth [19] | growth [20]
O=C(c1ccc(Cl)cc1Cl)N1CCOCC1 | 89.1% | 112% | 98.5% | 116% | 98.1% | 140% | 96.9% | 96.6% | 103% | 112% | 105% | 81.8% | 103% | 105% | 96.4% | 96.3% | 101% | 96.8% | 110% | 96.5%
COc1ccc(-c2cc(/C=C/C(=O)c3cc(OC)c(OC)c(OC)c3)[nH]n2)cc1OC | 5.1% (active) | -17.5% (active) | -25.3% (active) | -16.9% (active) | -45.7% (active) | 29.1% | -51.4% (active) | 69.6% | 53.2% | -15.5% (active) | -53.9% (active) | 17.8% | 25.5% | -77.6% (active) | 24.7% | 27.4% | 50.8% | -79% (active) | -66.8% (active) | 69.9%
COc1ccc(-n2c(SCc3cc(OC)c(OC)c(OC)c3)nc3ccc(C)cc3c2=O)cc1 | 16.9% | 59.7% | 59.8% | 52.8% | 80.6% | 51.4% | 77.7% | 77.3% | 53.8% | 33.6% | 21.9% | 44.4% | 83.7% | 69.1% | 75% | 54.9% | 56.7% | 63% | 74% | 64.8%
O=C(Nc1ccc(Cl)cc1)N1NC(c2ccc(Cl)cc2)C=C1c1ccccc1 (stereo not given) | 103% | 100% | 106% | 102% | 103% | 105% | 112% | 99.7% | 102% | 103% | 103% | 72.1% | 109% | 97.1% | 107% | 94.6% | 105% | 104% | 109% | 107%
COc1cc(/C=C\c2cc(OC)c(OC)c(OC)c2)cc(NS(=O)(=O)c2ccc(Cl)cc2)c1OC | 11.2% | 71.9% | 24% | -4.53% (active) | 39.7% | 10.9% | -23.9% (active) | 45.2% | 18.8% | 20% | 5.17% (active) | 49.1% | 58.4% | 20.5% | 13.7% | 24.3% | 39.3% | 35.8% | 70.8% | 17.8%
c1ccc(CP(Cc2ccccc2)c2ccccc2)cc1 | 83.4% | 82.3% | 98.3% | 113% | 110% | 82.4% | 110% | 95.5% | 95.4% | 95.1% | 88.2% | 101% | 105% | 93.6% | 86.2% | 99% | 99.3% | 86.8% | 110% | 97%
COc1ccc2c(c1)nc(N)c1c3cccnc3cn21 | 18.4% | 66.3% | 22.4% | 34.8% | 34.4% | -16.6% (active) | 10.2% | 67.1% | 9.28% (active) | 19.5% | -5.58% (active) | 42% | 35.9% | 12.7% | 20.6% | -38.1% (active) | 16% | 35.1% | 62.6% | 53.2%
